Source: PubChem BioAssay
Shown are actives, neighbours in structure and some others; about 7.4% of the full set was active somewhere.
NPC1 prom act – NPC1 promoter activation | Huh7 NPC1 promoter luciferase reporter, 24 h | Potency, µM (highest dose often 9.22 µM), for the others: at the top dose activation, actives largely listed as activators | actives 2.4% (n = 320,000) | AID 485313; further: % of control where 0% means no effect; nearly all actives have a fitted effect of over 60% in size
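In 1536-well qHTS, Huh7 cells harboring an NPC1 promoter–luciferase construct received compound for 24 h; activation was quantified by luminescence following luciferase reagent addition.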
ELG1 genotox – genotoxicity induction in ELG1-luciferase HEK293T cells; actives 1.3% (n = 330,000); AID 504466; Potency, µM (series often up to 46 µM), without a hit: top-dose activity change, positive = activation, usual class: activators; HEK293T ELG1-luciferase reporter, luminescence, 16 h; further: % of control where 0% means no effect; nearly all actives have a fitted effect of over 60% in size
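Genotoxic stress is detected as increased luminescence from luciferase-tagged ELG1 in HEK293T cells, measured with ONE-Glo after a 16 hr treatment at 37 °C.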
SMN2 splice enh – SMN2 splice variant enhancement; HEK293 SMN2-luciferase splicing reporter, luminescence, 30-36 h; Potency, µM (highest dose often 46.1 µM), inactives show at the highest dose activity change, positive = activation, usual class: activators; actives 2.8% (n = 210,000); AID 1458; further: % of control where 0% means no effect; nearly all actives have a fitted effect of over 55% in size
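qHTS luciferase splicing reporter: luminescence rises when SMN2 exon 7 is included in transfected HEK293 cells. Compound exposure lasted 30-36 h at 37C, with 4.5 mM final sodium butyrate as control, followed by a ONE-Glo read.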
FLuc counter – firefly luciferase modulation, counter-screen for miR-21 project | P08659 | purified FLuc, Km substrates, luminescence inhibition | Potency, µM (doses to about 57.5 µM), inactives show top-dose activity change, negative = inhibition, actives largely listed as inhibitors | actives 6.9% (n = 360,000);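 further: plate controls were vehicle for no effect and reference inhibitor for full effect; nearly all actives have a fitted effect of over 55% in size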
Target sequence (P08659 whole entry, looked up): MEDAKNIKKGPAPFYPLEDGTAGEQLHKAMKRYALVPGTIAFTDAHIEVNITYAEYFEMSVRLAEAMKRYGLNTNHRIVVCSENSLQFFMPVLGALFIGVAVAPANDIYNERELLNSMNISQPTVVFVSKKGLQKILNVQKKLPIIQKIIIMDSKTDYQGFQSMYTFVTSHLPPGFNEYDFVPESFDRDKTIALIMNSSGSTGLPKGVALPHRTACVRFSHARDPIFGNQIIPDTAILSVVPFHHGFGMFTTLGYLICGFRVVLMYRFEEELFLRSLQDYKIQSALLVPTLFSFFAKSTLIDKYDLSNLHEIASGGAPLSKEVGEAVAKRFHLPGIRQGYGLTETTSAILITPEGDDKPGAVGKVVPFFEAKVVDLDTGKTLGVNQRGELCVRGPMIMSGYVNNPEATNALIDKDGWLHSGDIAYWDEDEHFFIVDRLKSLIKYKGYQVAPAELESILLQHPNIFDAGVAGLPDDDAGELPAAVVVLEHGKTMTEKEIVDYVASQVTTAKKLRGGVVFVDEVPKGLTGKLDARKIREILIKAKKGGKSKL
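Purified P. pyralis luciferase (10nM final) with 10uM D-luciferin and 10uM ATP (Km levels) in 50mM Tris acetate pH 7.5, 10mM Mg acetate, 0.01% Tween-20, 0.05% BSA; qHTS 6-point titration, ~60 µM downward; luminescence read.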
Rab9 prom act – activates the Rab9 promoter. Huh7 Rab9 promoter-luciferase reporter, luminescence, 24 h. Potency, µM (titrated, usually from 9.22 µM), for the others: at the top dose activation, negative = inhibition, actives largely listed as activators. actives 2.8% (n = 320,000). AID 485297; further: % of control where 0% means no effect; nearly all actives have a fitted effect of over 60% in size
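Promoter activation is measured as luciferase luminescence in Huh7 cells stably transfected with a Rab9 promoter–luciferase construct, following 24 h compound exposure at 37 °C and 10 min reagent incubation at ambient temperature.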
p53 reactivation – re-activators of mutant p53 | H1299 p53-A138V BP100-luciferase reporter, luminescence, 24 h | AID 504706 | Potency, µM (top dose mostly 92.2 µM), without a hit: at the highest dose activity change, positive = activation, most hits filed as activators | actives 0.063% (n = 320,000); further: % of control where 0% means no effect; nearly all actives have a fitted effect of over 45% in size
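p53-null H1299 cells stably carrying temperature-sensitive p53-A138V and a BP100-luciferase reporter were pinned with compounds (4-point, 1:5 series) and held 24 hrs at 37 deg C. Luminescence was read 10 min after detection reagent.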
An asterisk follows results filed as active; ? = inconclusive; / = no result given; [ ] = another dose, or the depositor's remark. The call rests on the fitted dose curve; in most records, active means well fitted curve in the direction sought with a large enough effect; inconclusive means small, poorly fitted or top-dose-only effect, or another doubt; inactive means no such curve, though single readings can be large; an effect the other way counts as inactive or inconclusive. Potency means the concentration at half of the fitted maximal effect.

SMILES	NPC1 prom act	ELG1 genotox	SMN2 splice enh	FLuc counter	Rab9 prom act	p53 reactivation
COc1cc([N+](=O)[O-])ccc1NC(=O)N1CCN(c2cc(-c3noc(C)n3)ccc2C)CC1	/	/	/	-2.6%	/	/
Cc1csc(N/N=C/c2ccccc2F)n1	11.6%	?	/	6.01µM*	3.5%	24.8%
S=C(NNC(=S)Nc1ccccc1)Nc1ccccc1	?	5.2%	/	?	?	18.8%
COCCc1nn2c(=O)cc(COC(=O)COc3ccccc3C)nc2s1	/	/	/	-1.3%	/	/
Fc1ccc(Nc2c3c(nc4nncn24)CCC3)cc1	/	/	-23.6%	-8.3%	/	/
Cc1cccc(/C=c2\s/c(=C\C(=O)C(C)(C)C)[nH]c2=O)c1	1.7%	-7.1%	/	?	15.8%	-16.3%
c1ccc(-c2csc(N3CCCCCC3)n2)cc1	9.9%	18.4µM*	?	15.1µM*	19.3%	?
COc1ccc(C2CN=NC23CCc2ccccc2C3=O)cc1 (centres undefined)	-3.4%	1.8%	/	16.9µM*	1.2%	6.0%
O=C(Nc1nnc(C2CCCO2)s1)c1cccs1 (centres undefined)	28.9%	?	12.6µM*	?	15.1%	27.5%
O=C(Nc1ccc(-c2cn3ccsc3n2)cc1)C1CC1	2.24µM*	?	?	2.69µM*	1.58µM*	?
CCOc1ccccc1CNCc1c(C(=O)O)c(C)n(Cc2ccc(Cl)cc2)c1C	/	/	1.1%	1.7%	/	/
CC(/C=C/c1ccccc1)=N/NC(=O)c1cccc(Br)c1	-1.4%	-5.0%	-9.2%	2.4%	-9.8%	-5.0%
Cc1c(Cl)cccc1NC(=O)c1cc(C2CC2)on1	?	?	9.0%	19µM*	3.55µM*	?
CCOC(=O)C/C(=N\Nc1ncnc2ccccc12)c1ccccc1	16.7%	5.3%	/	?	?	21.4%
COc1ccccc1C(=O)Nc1ccc(S(=O)(=O)Nc2nc(C)cc(C)n2)cc1	/	/	-3.9%	-15.0%	/	/
Cc1ccc(NC(=O)c2ccc3nc[nH]c3c2)cc1C	2.82µM*	?	11.2µM*	9.53µM*	1.78µM*	/
Cc1cccc(C(=O)Nc2nc3nc(-c4ccccc4)cc(=O)n3[nH]2)c1	/	/	2.4%	?	/	/
COc1ccccc1NC(=O)NC1(C(=O)NCC2CCCO2)CCCCC1 (centres undefined)	-8.0%	-0.3%	/	1.2%	-1.1%	-1.2%
CCN(CC)C(=O)c1sc(NC(=O)c2cccc([N+](=O)[O-])c2)c(C#N)c1C	1.3%	-8.9%	-94.7%	23.9µM*	1.8%	0.0%
C/C(=N/NC(=O)c1ccco1)c1ccc(NC(=O)c2ccc(F)cc2)cc1	28.5%	13.1%	15.8µM*	?	?	?
CC(C)(C)c1csc(NNC(=O)c2ccc(Br)cc2)n1	14.4%	9.1%	-61.5%	?	7.5%	?
Cc1ncoc1C(=O)Nc1cccc(Cl)c1	?	?	26.8%	?	?	?
COc1cc(/C=N/NC(=O)c2cc3ccccc3cc2O)ccc1OCCN1CCCCC1	1.7%	1.9%	10.8%	?	-0.1%	-3.4%
Cc1nc(SCC(=O)c2cccs2)c2oc3ccccc3c2n1	?	?	10µM*	9.53µM*	3.98µM*	11.7%
COc1ccc(NC(=S)Nc2cc(C)[nH]n2)cc1Cl	?	15.2%	/	16.9µM*	?	17.9%
SMILES	NPC1 prom act	ELG1 genotox	SMN2 splice enh	FLuc counter	Rab9 prom act	p53 reactivation
CC(/C=N/NC(=O)c1nnn(-c2nonc2N)c1C(C)C)=C\c1ccco1	-2.8%	1.4%[9.26 µM]	/	5.36µM*	8.2%	16.6%
COC(=O)N1CCC2(CC1)CN(C(=O)Nc1cccc(F)c1)C2	/	/	13.3%	/	/	/
CC(C)Oc1cccc(C2NC(=O)c3ccccc3O2)c1 (centres undefined)	5.0%	4.0%	/	16.9µM*	3.4%	/
COc1cc(OC)cc(C(=O)NNC(=S)Nc2ccccc2OC)c1	0.9%	4.3%	6.2%	21.3µM*	-5.0%	0.8%
CCOC(=O)c1c(NC(=O)c2cc(=O)c3cc(C)ccc3o2)sc2c1CCCC2	/	/	-2.7%	0.2%	/	/
O=C(NCN1CCOCC1)c1cnccn1	-3.5%	-0.1%	/	0.0%	5.8%	14.5%
c1ccc(-n2ncc3c(N4CCC5(CC4)OCCO5)ncnc32)cc1	2.51µM*	4.11µM*	12.6µM*	13.5µM*	?	14.2%
O=C(O)c1ccccc1CSc1nc2ccccc2o1	4.47µM*	?	?	10.7µM*	?	18.1%
Cc1sc2nc(-c3cccnc3)nc(Cl)c2c1-c1ccccc1	?	11.4%	?	16.9µM*	17.1%	8.6%
CCN(CC)c1ccc(/C=N/NC(=O)c2nnn(-c3nonc3N)c2C(C)C)c(O)c1	-13.9%	-10.3%	/	19µM*	-33.9%	?
O=C1N/C(=N/N=C/c2ccc(O)cc2)SC1Cc1ccccc1 (centres undefined)	2.5%	14.0%	/	2.39µM*	0.7%	6.7%
O=C(CN1C(=O)NC2(CCc3ccccc32)C1=O)NCCc1ccccc1 (centres undefined)	0.3%	-0.9%	/	/	-4.5%	-10.6%
Cc1cccc(-n2ncc3c(N4CCC5(CC4)OCCO5)ncnc32)c1	2.82µM*	?	/	6.75µM*	2.51µM*	21.0%
CCCCn1c(N)c(N(CCOC)C(=O)COC(=O)CCOc2ccccc2)c(=O)[nH]c1=O	-7.4%	11.2%	/	0.1%	-0.2%	3.5%
COc1ccc(-c2nc3cnc(N4CCOCC4)nc3n(CCC#N)c2=O)cc1	/	/	-7.0%	/	/	/
NC(=O)N/N=C/c1cn(-c2ccccc2)nc1-c1ccccc1	19.3%	?	?	6.75µM*	17.5%	5.7%
CCC(=O)Nc1ccc2oc(-c3cccnc3)nc2c1	?	?	/	16.9µM*	3.55µM*	18.8%
Cc1c(C(=O)NCc2ccccc2Cl)sc2nc(-c3ccc(F)cc3)cn12	/	/	/	0.5%	/	/
COc1ccc(OC)c(-c2csc(NC(=O)C3COc4ccccc4O3)n2)c1 (centres undefined)	-0.9%	3.3%	-15.7%	-15.4%	2.2%	-2.1%
COc1ccc(O)c(C(=O)CC(=O)c2ccccc2)c1	0.708µM*	?	1.78µM*	16.9µM*	0.708µM*	?
